A selection: hits, their analogues and other compounds. The true share with any hit is near 19%.
IL-1B inflam inh: inflammasome signaling inhibition, IL-1 beta readout | THP-1 LPS/ATP IL-1B secretion, AlphaLISA, 16 h; stronger effect = lower value | activity change, % at 57.5 µM | actives 4.7% (n = 360,000) | AID 743279; in the data active means activity change below about -50%; inconclusive means mostly about -30% to -49%; further: on the % scale 0 is the no-effect control and ±100 the full control effect
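Secreted IL-1B measured by AlphaLISA bead assay after 16 h compound exposure of THP-1 cells; compounds (final up to 57.5 uM) added 1 h before LPS (250 ng/mL) and ATP (1.25 mM) stimulation; lower signal means less secretion.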
BCR signal inh: chronic active BCR signaling inhibition; Potency, µM (series often up to 46.1 µM), for inactives: at the highest dose activity change, negative = inhibition, hits mostly inhibitors; actives 0.05% (n = 340,000); ABC-DLBCL IkBa-CBG/CBR reporter, luminescence ratio, 4 h; active means well fitted inhibition curve with a large enough effect in the signal ratio, with a control signal flat, not every such curve was filed as active; inconclusive means small, poorly fitted or top-dose-only effect, or effect the other way, or a change in a side signal; the % refers to the signal ratio;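 further: potency means the concentration at half of the fitted maximal effect; plate controls were basal doxycycline-induced cells for no effect and cells given 10 µM MG132 for full effect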
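Concentration-response series (up to 46 uM) were applied to TMD8 dual-reporter cells for 4 h at 37C with doxycycline. Green/red ratio, after filter-overlap correction, defined %Activity; red signal alone was normalised to basal cells and zero luminescence.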
TDP1 cell noCPT: qHTS for Inhibitors of human tyrosyl-DNA phosphodiesterase 1 (TDP1): qHTS in cells in absence of CPT; DT40 Tdp1-/- hTDP1 cells, no CPT, ATP luminescence, 48 h; Potency, µM (top dose mostly 46.2 µM), inactives show at the top dose activity change, negative = growth inhibition, usual class: inhibitors; actives 15% (n = 420,000); AID 686978, 2013; further: potency means the concentration at half of the fitted maximal effect; on the % scale 0 is the no-effect control and ±100 the full control effect; nearly all actives have a fitted effect of over 55% in size
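Camptothecin absent (DMSO only). Human TDP1-complemented DT40 knockout cells, 400 cells/well, 37 °C for minimum 48 hr; ATP measured via CellTiter-Glo, 30 min dark incubation, luminescence.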
SW480 rerep: DNA re-replication induction in SW480 cells. SW480 DNA re-replication, Hoechst DNA content imaging, 48 h. Potency, µM (top dose mostly 46.1 µM), for inactives: at the top dose re-replication activation, hits mostly activators. AID 624297. actives 1.8% (n = 340,000); further: potency means the concentration at half of the fitted maximal effect; % of control where 0% means no effect; nearly all actives have a fitted effect of over 55% in size
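Readout is total intensity of Hoechst-stained nuclei, excited at 405 nm and collected at 500-530 nm. Compound treatment lasted 48 hr at 37 C in 5% CO2 before staining.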
MCF10A rereplic: induces DNA re-replication in MCF 10a normal breast cells; MCF 10A DNA re-replication, Hoechst nuclear intensity, 48 h; Potency, µM (doses to about 46.1 µM), inactives show top-dose activity, positive = re-replication, usual class: activators; actives 2.9% (n = 350,000); further: potency means the concentration at half of the fitted maximal effect; % of control where 0% means no effect; nearly all actives have a fitted effect of over 50% in size
DT40 TDP1 CPT: growth inhibition of DT40 Tdp1-/-;hTDP1 cells with camptothecin (screen for TDP1 inhibitors); chicken DT40 Tdp1-/-;hTDP1 cells + 20 nM CPT, ATP luminescence, 48 h; Potency, µM (titrated, usually from 46.2 µM), for inactives: at the top dose activity change, negative = growth inhibition, usual class: inhibitors; actives 12% (n = 420,000); AID 686979; further: potency means the concentration at half of the fitted maximal effect; on the % scale 0 is the no-effect control and ±100 the full control effect; nearly all actives have a fitted effect of over 55% in size
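Chicken DT40 Tdp1-/- cells stably complemented with human TDP1 were seeded at 400 cells/well in medium containing 20 nM camptothecin, exposed to pin-transferred compounds, and grown at 37 °C for at least 48 hr. Viability was read as ATP luminescence.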
* hit, by the source's call; [ ] = another dose, or the depositor's remark. Unless noted, the call rests on the fitted dose curve; in most records, active means well fitted curve in the direction sought with a large enough effect; inconclusive means small, poorly fitted or top-dose-only effect, or another doubt; inactive means no such curve, though single readings can be large; an effect the other way counts as inactive or inconclusive.

How did COc1ccc(CCN=C(N)C(C)c2ccccc2)cc1OC (configuration not stated) do in these assays?
IL-1B inflam inh: -29; BCR signal inh: -16%; TDP1 cell noCPT: inconclusive; SW480 rerep: -13%; MCF10A rereplic: -1%; DT40 TDP1 CPT: -17%

How did Cc1c(OCc2ccccc2)c(=O)ccn1Cc1ccccc1 do in these assays?
IL-1B inflam inh: -18; BCR signal inh: 1%; TDP1 cell noCPT: -21%; SW480 rerep: 0%[9.22 µM]; MCF10A rereplic: -3%; DT40 TDP1 CPT: -23%

How did N#Cc1c(-c2ccccc2)nc(SCc2ccc(Cl)cc2)[nH]c1=O do in these assays?
IL-1B inflam inh: -54*; BCR signal inh: 2%; TDP1 cell noCPT: -26%; SW480 rerep: -12%; MCF10A rereplic: inconclusive; DT40 TDP1 CPT: -2%

How did Cc1ccc([N+](=O)[O-])cc1S(=O)(=O)n1ccnc1C do in these assays?
IL-1B inflam inh: 2; BCR signal inh: 1%; TDP1 cell noCPT: 18µM*; SW480 rerep: 20%; MCF10A rereplic: 17%; DT40 TDP1 CPT: 21µM*

Results for O=C(Nc1ccc(C(=O)N2CCOCC2)cc1)c1cccc(Br)c1 ?
IL-1B inflam inh: inactive; BCR signal inh: -1%; TDP1 cell noCPT: -6%; SW480 rerep: inconclusive; MCF10A rereplic: -3%; DT40 TDP1 CPT: -11%

What do the screens show for `COc1cc(CNCc2cc3ccc(F)cc3nc2N2CCOCC2)cc(OC)c1OC`?
TDP1 cell noCPT: -23%; DT40 TDP1 CPT: -10%[9.04 µM]

How did COC(=O)C1=C(C)N(Cc2ccccc2)C(=NCCc2ccccn2)N[C@H]1c1cccc(F)c1 do in these assays?
IL-1B inflam inh: -55*; BCR signal inh: inconclusive; TDP1 cell noCPT: inconclusive; SW480 rerep: 22%; MCF10A rereplic: -3%; DT40 TDP1 CPT: 16µM*

What do the screens show for `O=S(=O)(c1ccccc1)c1nc(-c2ccccc2)oc1N1CCCC1`?
IL-1B inflam inh: -6; BCR signal inh: -1%; TDP1 cell noCPT: -8%; SW480 rerep: -12%; MCF10A rereplic: -4%; DT40 TDP1 CPT: -1%

How did Cc1c(Nc2ccc3nonc3c2[N+](=O)[O-])c(=O)n(-c2ccccc2)n1C do in these assays?
IL-1B inflam inh: 15; BCR signal inh: 8%; TDP1 cell noCPT: -1%; SW480 rerep: -5%; MCF10A rereplic: 2%; DT40 TDP1 CPT: 4%

Results for CC(=O)Nc1ccc(Nc2ncnc3c2c(-c2ccccc2)cn3-c2ccc(C)c(Cl)c2)cc1 ?
BCR signal inh: -48%; TDP1 cell noCPT: 8.2µM*; DT40 TDP1 CPT: 9.2µM*

How did CC(=O)Nc1cccc(N/C(N)=N/c2nc(C)cc(C)n2)c1 do in these assays?
IL-1B inflam inh: 35; BCR signal inh: 6%; TDP1 cell noCPT: -12%; SW480 rerep: -21%; MCF10A rereplic: 33%; DT40 TDP1 CPT: 26µM*

How did O=C(NCc1nnc2n1CCN(C(=O)/C=C/c1ccccc1)CC2)c1cccc(F)c1 do in these assays?
TDP1 cell noCPT: -12%; DT40 TDP1 CPT: -5%

What do the screens show for `Cc1ccc(NC(=O)N(CCCN2CCOCC2)Cc2cc3cc4c(cc3[nH]c2=O)OCO4)cc1`?
IL-1B inflam inh: -28; BCR signal inh: 0%; TDP1 cell noCPT: inconclusive; SW480 rerep: 4%; MCF10A rereplic: 24%; DT40 TDP1 CPT: 21µM*

What do the screens show for `CCCn1c(=O)c2sccc2n2c(CCCC(=O)N3CCN(c4cccc(C)c4C)CC3)nnc12`?
TDP1 cell noCPT: 18µM*; DT40 TDP1 CPT: 21µM*

Results for O=c1ccc(-c2ccc(S(=O)(=O)Nc3ccc(F)cc3)s2)n[nH]1 ?
IL-1B inflam inh: 10; BCR signal inh: -18%; TDP1 cell noCPT: 7%; SW480 rerep: -16%; MCF10A rereplic: inconclusive; DT40 TDP1 CPT: inconclusive

Results for Cc1nc2scc(C)n2c(=O)c1S(=O)(=O)Nc1ccc(N2CCN(S(C)(=O)=O)CC2)cc1 ?
IL-1B inflam inh: 50; BCR signal inh: -4%; TDP1 cell noCPT: 18µM*; SW480 rerep: -11%; MCF10A rereplic: 4%; DT40 TDP1 CPT: 23µM*

How did C=CCOc1ccc(/C=N/n2nnnc2N)cc1OC do in these assays?
IL-1B inflam inh: -19; TDP1 cell noCPT: -3%; SW480 rerep: -31%; MCF10A rereplic: -2%; DT40 TDP1 CPT: 3%

What do the screens show for `O=C(COC(=O)c1cncc(Br)c1)NC1CCCCCC1`?
IL-1B inflam inh: 30; BCR signal inh: 2%; TDP1 cell noCPT: -1%; SW480 rerep: -5%; MCF10A rereplic: 0%; DT40 TDP1 CPT: 17%

What do the screens show for `O=C1COC(c2ccccc2)=CN1Cc1ccccc1`?
IL-1B inflam inh: -2; BCR signal inh: 0%; TDP1 cell noCPT: -11%; SW480 rerep: -12%; MCF10A rereplic: inconclusive; DT40 TDP1 CPT: -17%

Results for CCCCN(CC)Cc1ccc(CNC(=S)Nc2c(C)cc(C)cc2C)o1 ?
IL-1B inflam inh: 0; BCR signal inh: inconclusive; TDP1 cell noCPT: inconclusive; SW480 rerep: -7%; MCF10A rereplic: 13%; DT40 TDP1 CPT: 2%

What do the screens show for `Cc1ccc(-n2ncc3c2CC(C)(C)CC3NC(=O)CCc2cccnc2)cc1` (configuration not stated)?
IL-1B inflam inh: inactive; BCR signal inh: -4%; TDP1 cell noCPT: 16µM*; SW480 rerep: -11%; MCF10A rereplic: -11%; DT40 TDP1 CPT: 23µM*

How did COc1ccc(CCNS(=O)(=O)c2cccc(C)c2)cc1OC do in these assays?
IL-1B inflam inh: -2; BCR signal inh: 2%; TDP1 cell noCPT: -16%; SW480 rerep: -2%; MCF10A rereplic: 2%; DT40 TDP1 CPT: 6%

What do the screens show for `COc1ccc(CN(C)C(=O)Cn2cnc3c(SC)nc(N)nc32)cc1OC`?
IL-1B inflam inh: 0; BCR signal inh: -11%; TDP1 cell noCPT: 21µM*; SW480 rerep: 14%; MCF10A rereplic: -5%; DT40 TDP1 CPT: 15µM*

What do the screens show for `CCN(CC(=O)NCc1cccs1)C(=O)C(c1ccccc1)c1ccccc1`?
IL-1B inflam inh: -18; BCR signal inh: 0%; TDP1 cell noCPT: -25%; SW480 rerep: -4%; MCF10A rereplic: 5%; DT40 TDP1 CPT: inconclusive

What do the screens show for `Cc1cc(S(=O)(=O)ON2C(=O)c3ccccc3C2=O)ccc1F`?
IL-1B inflam inh: -16; BCR signal inh: -6%; TDP1 cell noCPT: 2.1µM*; SW480 rerep: 8%; MCF10A rereplic: inconclusive; DT40 TDP1 CPT: 3.3µM*

How did O=C(c1cnccn1)N1CCC2(CCN(Cc3ccncc3)CC2)CC1 do in these assays?
TDP1 cell noCPT: inconclusive; DT40 TDP1 CPT: 6%
